Compound activity as filed in PubChem BioAssay.
MCF10A rereplic: inducers of DNA re-replication in MCF 10A breast cells; Potency, µM (titrated, usually from 46.1 µM), most hits filed as activators; MCF 10A DNA re-replication, Hoechst nuclear intensity, 48 h; AID 624296; 350,000 compounds, 2.9% hits; note: nearly all actives have a fitted effect of over 50% in size
Mito fusion yeast: inhibitors of mitochondrial division or activators of mitochondrial fusion | S. cerevisiae fusion-defective mutant growth rescue, CellTiterGlo 48 h | Potency, µM (highest dose often 46.1 µM), usual class: activators | 320,000 compounds, 0.23% hits; note: nearly all actives have a fitted effect of over 45% in size
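Compounds are tested for their ability to restore growth of mitochondrial fusion-defective yeast strains at non-permissive 37C in YPEG medium over 48 hours. Viability is quantified by luciferase luminescence.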
A-T KAP1 phos: candidate therapy for ataxia-telangiectasia. F2112 A-T fibroblasts, KAP-1 phosphorylation AlphaLISA; neocarzinostatin DNA damage 30 min before lysis. Potency, µM (highest dose often 57.5 µM), most hits filed as activators. 320,000 compounds, 0.19% hits. AID 485349; note: nearly all actives have a fitted effect of over 45% in size
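hTERT-immortalized A-T patient fibroblasts (F2112), 500 cells/well in OPTI-MEM, 1% FBS, got compounds for 60 min, then NCS for 30 min at 37C. Lysates were then assayed for phospho-KAP-1 by AlphaLISA (anti-pKAP1 donor, anti-KAP1 acceptor beads), 6 hr at 25C.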
Integrin act MD: activators of alpha7 integrin expression for muscular dystrophy | alpha7betagal myoblasts, beta-gal FDG fluorescence, 48 h | Potency, µM (doses to about 38.3 µM), hits mostly activators | 350,000 compounds, 0.064% hits; note: nearly all actives have a fitted effect of over 60% in size
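Alpha7betagal+/- myoblasts (passage 13) were plated 16-24 hr, then exposed to compounds (1:260 dilution of DMSO stock) for 48 hours at 37C. After MPER lysis, β-galactosidase reporter activity was read as FDG fluorescence (ex 480/em 540) after 30 minutes.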
SW480 rerep: induces DNA re-replication in SW480 colon adenocarcinoma cells | SW480 DNA re-replication, Hoechst DNA content imaging, 48 h | Potency, µM (top dose mostly 46.1 µM), most hits filed as activators | 340,000 compounds, 1.8% hits; note: nearly all actives have a fitted effect of over 55% in size
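Compounds, transferred as 23 nL by pin tool, were incubated with cells for 48 hr; DNA content per nucleus was then quantified by Hoechst staining and fluorescence plate imaging.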
Each line names hits and unclear results; the compound was inactive in the other large screens. Hits are enriched below; roughly 4.2% of the tested compounds scored in any of these assays. Calls come from the whole dose curve; as a rule, active = well fitted activation curve with a large enough effect; inconclusive = small, poorly fitted or top-dose-only effect; inactive = no such curve, though single readings can be large or run the other way.

COCc1cc(C)nc(SCc2nc3ccccc3c(=O)[nH]2)c1C#N	MCF10A rereplic 2.1µM, SW480 rerep inconclusive
COCc1cc(C)nc(SCc2ccccc2)c1C#N	none
c1cc2c(cc1-c1[nH]ncc1CN1C[C@H]3CC[C@H]1C3)OCO2	SW480 rerep 5.8µM
CCOc1ccccc1NC(=O)CSc1cn[nH]n1	MCF10A rereplic 16µM
COc1ccccc1N(Cc1ccccc1)S(=O)(=O)c1cc(C(=O)O)ccc1Cl	MCF10A rereplic 18µM
CN(C)/C=C/C(=O)/C=C/c1cn(-c2ncc(C(F)(F)F)cc2Cl)c2ccccc12	MCF10A rereplic 3.7µM, SW480 rerep inconclusive
NC(=O)N/N=C/c1cn(-c2ccccc2)nc1-c1cccnc1	none
COc1ccc(CN2CCC(N(CCc3ccccc3)Cc3ccccc3)CC2)c(OC)c1	MCF10A rereplic 15µM, SW480 rerep inconclusive
CCOC(=O)NC(=O)CSc1nnnn1-c1ccc(C)cc1	none
Cc1sc(NC(=O)c2ccc(=O)n(C)n2)nc1-c1ccccc1	MCF10A rereplic 23µM
Cc1nc2sc(C(c3ccco3)N3CCN(c4ccc(F)cc4)CC3)c(O)n2n1 (stereo not given)	none
O=C(/C=C/c1ccco1)NC(=S)Nc1ccc(N2CCCC2)cc1	MCF10A rereplic 21µM, SW480 rerep inconclusive
COc1ccc(C(=O)C(C)OC(=O)C2CC3CCCC(C2)C3=O)cc1 (stereo not given)	none (no result: MCF10A rereplic, Mito fusion yeast, A-T KAP1 phos, SW480 rerep)
CC(=O)NCCC1CCN(c2nc3nonc3nc2N(C)Cc2ccccc2)CC1	none
O=C1C(=NO)CCc2ccccc21	SW480 rerep 20.6µM (no result: Mito fusion yeast, A-T KAP1 phos)
COc1ccccc1NC(=O)N1CCC(c2nc3cc(C)c(C)cc3[nH]2)CC1	MCF10A rereplic 3.7µM, SW480 rerep 5.8µM
O=C(COC(=O)Cn1cnc2ccccc21)Nc1ccc2c(c1)C(=O)c1ccccc1C2=O	MCF10A rereplic inconclusive, Integrin act MD inconclusive, SW480 rerep 6.5µM
Clc1ccc(Nc2nc(N3CCOCC3)nc(N3CCOCC3)n2)cc1Cl	SW480 rerep inconclusive
Cc1ccc(-c2csc3nc4c5ccccc5c(NCCCN(C)C)nn4c(=O)c23)cc1	MCF10A rereplic 18µM, SW480 rerep inconclusive
c1ccc(-c2noc(C34CC5CC(CC(C5)C3)C4)n2)cc1	MCF10A rereplic 12µM
CC1CCCCN1C(=O)CCn1c(=S)oc2ccccc21 (stereo not given)	MCF10A rereplic inconclusive, SW480 rerep inconclusive
Cc1cc(Br)c(OCc2ccc(C(=O)N/N=C/c3ccc[nH]3)cc2)c(Br)c1	MCF10A rereplic inconclusive, SW480 rerep 3.7µM
O=[N+]([O-])c1ccc2nc(NCCCO)nc(-c3ccccc3)c2c1	MCF10A rereplic 14.6µM (no result: A-T KAP1 phos)
COCCN=c1scc(-c2ccc3c(c2)NC(=O)CO3)n1/N=C(\C)c1ccc(O)cc1	MCF10A rereplic inconclusive, SW480 rerep inconclusive
CNC(=O)COc1coc(CN2CCN(Cc3ccccc3)CC2)cc1=O	none
O=c1c2c(nc(NCCO)n1CC1CCCCC1)-c1ccccc1CC21CCCC1	MCF10A rereplic 23µM (no result: A-T KAP1 phos)
CCN(CC)c1ccc(NC2=C(Cl)C(=O)c3ccccc3C2=O)cc1	MCF10A rereplic 4.6µM, A-T KAP1 phos inconclusive, SW480 rerep inconclusive
CCOC(=O)C=C(C(=O)OCC)C(=O)OCC	none
Cc1ccc(C(=O)N2CCN(c3ccccc3)CC2)cc1C	none
CCc1c(C)c(C#N)c2nc3ccccc3n2c1NC	none
CCOC(=O)c1sc(-c2cccc(C(F)(F)F)c2)nc1O	MCF10A rereplic inconclusive, SW480 rerep inconclusive
CC1CCc2c(sc3nc(C4CC4)nc(N4CCN(C(=O)c5ccco5)CC4)c23)C1 (stereo not given)	MCF10A rereplic 16µM, SW480 rerep inconclusive (no result: Mito fusion yeast, A-T KAP1 phos)
COC(=O)c1ccc(COC(=O)[C@@H]2CC(O)CN2S(=O)(=O)c2ccccc2[N+](=O)[O-])cc1 (stereo not given in full)	none
COCCCNC(=S)N(CCO)Cc1cc2cc3c(cc2[nH]c1=O)OCCO3	MCF10A rereplic 0.651µM
O=C(NCCc1ccc(F)cc1)C1CCC(=O)N(CC2CCCCC2)C1 (stereo not given)	none (no result: MCF10A rereplic, Mito fusion yeast, A-T KAP1 phos, SW480 rerep)
Cc1ccc2c(c1)Oc1ccc(NC(=O)CCCl)cc1C(=O)N2	MCF10A rereplic inconclusive, SW480 rerep inconclusive
O=C1CCc2cc(S(=O)(=O)NC3CCCCC3)ccc2N1	none
COc1cc(OC)cc(C(=O)N2CC(=O)Nc3ccccc32)c1	MCF10A rereplic 1.5µM, SW480 rerep 3.3µM
CCOC(=O)c1c(CSc2ccsc2)n(C)c2cc(Br)c(O)c(CN(C)C)c12	MCF10A rereplic inconclusive, A-T KAP1 phos 8.9µM
O=C(/C=C/c1cn(CC(O)CN2CCCCCC2)c2ccccc12)c1cccs1 (stereo not given)	MCF10A rereplic 15µM, SW480 rerep 18µM
COC(=O)CCC(=O)Nc1ccc(Cl)c(Cl)c1	none
O=C(CCN1CCOCC1)NNC(=O)Nc1cccc([N+](=O)[O-])c1	SW480 rerep inconclusive
CCN(CC(=O)Nc1ccc2c(c1)OCCO2)C(=O)c1ccc(CS(C)(=O)=O)cc1	none (no result: Mito fusion yeast)
COCc1ccc(C(=O)N2CCCC(CNC(=O)c3ccc(F)cc3)C2)o1 (stereo not given)	none
COc1ccc(CCNC/C=C/c2ccccc2)cc1	SW480 rerep inconclusive (no result: Mito fusion yeast, A-T KAP1 phos)
CCc1cc2c(COC(=O)c3cc(S(=O)(=O)N4CCOCC4)ccc3F)cc(=O)oc2cc1O	MCF10A rereplic inconclusive
c1ccc(CN2CCC(N3CCN(Cc4ccc5c(c4)OCO5)CC3)CC2)cc1	MCF10A rereplic 21µM
Fc1cccc(F)c1/C=N/NC(=S)Nc1cccnc1	none
CCOc1ccc(-n2nc3c(=O)n(CCN4CCCCC4)nc(C)c3c2C)cc1	SW480 rerep 23µM
COc1cc(C2c3cc4c(cc3OC(NNC(N)=S)C2C)OCO4)cc(OC)c1OC (stereo not given)	MCF10A rereplic 1.5µM, SW480 rerep 2.6µM (no result: Mito fusion yeast, A-T KAP1 phos)
COc1ccc(C(=O)/C(=C\c2sccc2C)c2nc3ccccc3o2)cc1	none (no result: Integrin act MD)
Cc1cc(-n2c(C)cc(C(=O)COc3ccc(F)c(F)c3)c2C)no1	none
CCOc1ccccc1C(=O)Nc1ccc2nc(N3CCN(c4ncccn4)CC3)cc(C)c2c1	MCF10A rereplic 8.2µM, SW480 rerep inconclusive (no result: Mito fusion yeast, A-T KAP1 phos)
CCOc1cc2c(cc1O)CCC1C2CCC2(C)C(O)CCC12 (stereo not given)	MCF10A rereplic 1.2µM, SW480 rerep inconclusive (no result: Mito fusion yeast, A-T KAP1 phos)
Cc1cc(Cl)n2c(nc3ccccc32)c1C#N	MCF10A rereplic inconclusive, SW480 rerep 21µM
